Screens (PubChem BioAssay)
MT1-MMP txn act: activates MT1-MMP transcription; HT1080 MT1-MMP promoter luciferase reporter, luminescence, overnight; hits give high values; activation factor at 10 µM; 86,000 tested, 0.16% active; AID 750;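 active = activation factor of at least 2 for MT1-MMP transcription at 10 µM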
ERb SRC1 inh: blocks coactivator binding to human estrogen receptor beta | Q92731 | TR-FRET ER-beta LBD / SRC1-Cy5 peptide binding; receptor agonist-loaded with 1 µM estradiol | inhibition, % at 25.6 µM | 86,000 tested, 1.3% active | AID 633;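 active = compounds whose percent inhibition of the receptor-coactivator binding signal exceeds about 50% in the single-dose screen, limit read from the data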
ERa SRC1 inh: ER-alpha (human) coactivator binding inhibition | TR-FRET ER-alpha LBD / SRC-1 peptide, estradiol-bound | 86,000 tested, 1.7% active | inhibition, % at 25.6 µM | AID 629; in the data active = inhibition above about 50%
Target sequence (P03372 whole entry, looked up, the tested form may be a part): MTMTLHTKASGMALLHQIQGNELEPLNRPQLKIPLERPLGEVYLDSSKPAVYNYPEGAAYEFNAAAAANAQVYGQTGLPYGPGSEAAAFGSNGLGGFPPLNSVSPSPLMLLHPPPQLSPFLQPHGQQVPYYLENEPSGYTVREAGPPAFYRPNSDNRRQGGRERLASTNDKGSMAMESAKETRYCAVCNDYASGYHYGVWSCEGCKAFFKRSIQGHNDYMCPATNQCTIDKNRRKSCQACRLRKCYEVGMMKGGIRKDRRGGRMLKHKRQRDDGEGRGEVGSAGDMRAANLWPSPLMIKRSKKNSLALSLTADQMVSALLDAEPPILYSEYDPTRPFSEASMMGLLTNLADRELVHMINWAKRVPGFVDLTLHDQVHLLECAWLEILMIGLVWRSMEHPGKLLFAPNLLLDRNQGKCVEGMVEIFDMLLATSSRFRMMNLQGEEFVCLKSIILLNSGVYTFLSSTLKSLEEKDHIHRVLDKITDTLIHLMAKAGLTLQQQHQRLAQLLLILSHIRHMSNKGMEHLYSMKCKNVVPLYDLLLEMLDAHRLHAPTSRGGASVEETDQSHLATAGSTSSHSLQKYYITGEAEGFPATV
hDAT+cocaine: human DAT dopamine uptake with cocaine, either direction. LLC-PK1 hDAT cells, [14C]-dopamine uptake with cocaine IC80; actives deviate in either direction. Q01959. B-score at 10 µM. 110,000 tested, 1.3% active;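 active = Z score or B-score, a plate-position-corrected score, falls beyond the plate's 99.7% confidence bounds, in either direction; inactive = both scores lie inside the 99.7% bounds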
ERa SRC1 pot: ER-alpha (human) coactivator binding potentiation; P03372; TR-FRET ERalpha-LBD/SRC-Cy5 coactivator binding, 2 h; 100 = basal binding, no effect; coactivator binding (% of control), % at 25.6 µM; 86,000 tested, 1.3% active; AID 639; in the data active = activity above about 200%;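 note: binding measured in presence of low estradiol as agonist stimulus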
Numbers stand for hits; . = inactive; / = no result given; [ ] = another dose, or the depositor's remark. Compounds with a hit are over-represented: about 3.8% of the library has one in this group of screens.

SMILES	MT1-MMP txn act	ERb SRC1 inh	ERa SRC1 inh	hDAT+cocaine	ERa SRC1 pot
Cc1cc(NC(=O)c2c(F)cccc2F)n(-c2nc3ccccc3[nH]2)n1	.	.	.	.	.
O=C(O)C1=C[C@H](c2ccc(Br)cc2)C[C@H](OCc2ccc(CO)cc2)O1	/	/	/	.	/
Cc1ccc(O)c(C(CC(=O)N2CCCC2)c2ccccc2)c1 (stereo not drawn)	.	/	/	/	/
CC(C)CCn1c(SCc2ccc(Cl)cc2)nc2c1c(=O)[nH]c(=O)n2C	.	.	.	.	.
COc1cc2c(cc1OC)C(c1ccc(-c3cc(Cl)ccc3Cl)o1)=NCC2	.	.	.	.	253[fluorescence artefact?]
Cc1cc(-c2ccc(N3C(=O)CCC3=O)c(C)c2)ccc1N1C(=O)CCC1=O	.	63	.	.	.
O=C(NCc1ccc(OC(F)(F)F)cc1)C1CC(c2c(Cl)cccc2Cl)=NO1 (stereo not drawn)	/	/	/	.	/
COC(=O)[C@@]1(Cc2ccccc2)[C@H]2c3cc(C(=O)N4CCCC4)n(CCO)c3C[C@H]2CN1C(=O)c1ccccc1	.	/	/	/	/
CCOc1ccc2nc(NC(=O)CN3CCC(n4nnc5cc(F)ccc54)CC3)sc2c1	.	.	.	4.3	.
Cc1ccc(C2=NOC(C)(c3nnc(-c4ccc(Cl)cc4)o3)C2)cc1 (stereo not drawn)	/	/	/	.	/
CCCCc1ccc(NC(=O)OC)cc1	.	.	.	.	531.4[fluorescence artefact?]
CCOC(=O)c1ccc(S(=O)(=O)Nc2ccc3cn[nH]c3c2)cc1	.	.	.	.	.
O=C(Cc1cccc2ccccc12)N/N=C/c1ccc(OC(=O)/C=C/c2ccco2)cc1	.	.	65[fluorescence artefact?]	.	.
CN(C)C(CNS(=O)(=O)c1ccc(Br)cc1)c1cccnc1 (stereo not drawn)	.	.	.	-8.9	.
C/C(=N/NC(=O)c1cc2ccccc2cc1O)C1C(=O)c2ccccc2C1=O	.	65[fluorescence artefact?]	78[fluorescence artefact?]	.	.
COc1cc(C(=O)OCC(=O)NCc2ccco2)cc(OC)c1OC	.	.	.	.	.
CCCNc1nc(C)cc(-c2cc(C(=O)NC3CCCC3)on2)n1	/	/	/	.	/
O=C(C1=C[C@@H](c2coc3ccccc3c2=O)C[C@@H](OCCCCO)O1)N1CCN(Cc2ccc3c(c2)OCO3)CC1	/	/	/	.	/
O=C(Nc1nnc(-c2ccc3c(c2)OCCO3)o1)c1ccc(Cc2ccccc2)cc1	.	64.5[fluorescence artefact?]	.	.	350.9[fluorescence artefact?]
CC1CCN(c2ccc3c(c2)S(=O)(=O)c2ccccc2C3=O)CC1	/	/	/	.	/
CCOC(=O)c1cc2ccccc2n1CCN(CC)CC	.	.	52	.	.
O=C(NCCCn1ccnc1)c1ccc(Br)c(S(=O)(=O)N2CCOCC2)c1	.	.	.	-8.4	.
O=C(CSc1ncccc1-c1nc2ccccc2[nH]1)N1CCN(c2ccccc2F)CC1	.	.	.	.	223.4
CCOC(=O)c1ccc(NC(=O)CSc2nnc(-c3cccs3)n2CC)cc1	.	.	.	.	383.5[fluorescence artefact?]
COc1ccc(OC)c(S(=O)(=O)NCc2cn3c(C)csc3n2)c1	.	.	.	.	.
SMILES	MT1-MMP txn act	ERb SRC1 inh	ERa SRC1 inh	hDAT+cocaine	ERa SRC1 pot
NC(=O)C1=C[C@@H](c2ccccc2)C[C@@H](OCc2ccc(CO)cc2)O1	/	/	/	.	/
O=C(CCc1nc2cccnc2n1Cc1ccccc1)NCCc1ccc(Cl)cc1	.	.	.	.	.
CC1CCC(C(=O)NC(C(=O)N2CCC(N3CCCCC3)CC2)C(C)C)CC1 (stereo not drawn)	.	.	.	-2.7	.
CN1CCc2c(sc3c2C(=O)NC(c2ccccn2)N3)C1 (stereo not drawn)	.	.	.	.	.
C#Cc1ccc([C@H]2C=C(C(=O)Nc3ccccc3)O[C@@H](OCc3ccc(CO)cc3)C2)cc1	/	/	/	.	/
Cc1ccc(CNC(=O)CCNC(=O)c2ccco2)cc1	.	.	.	.	.
CCOC(=O)N1CCN(C(=O)c2ccc3c(=O)n(CCC4=CCCCC4)c(=S)[nH]c3c2)CC1	.	.	.	.	208
COc1cccc(/C=N/n2c(N)c(S(=O)(=O)c3cccs3)c3nc4ccccc4nc32)c1	/	/	/	.	/
NS(=O)(=O)c1ccc(CCNC2CC(=O)N(CCc3ccccc3)C2=O)cc1 (stereo not drawn)	.	66	.	.	.
CN(C)CCn1c(C(=O)Nc2ccccc2)cc2ccccc21	.	.	.	.	.
Cc1cc(-c2cc(C(=O)NCc3ccccc3)on2)nc(NC2CCCC2)n1	/	/	/	.	/
CCCCC(CC)Cn1c(N)c(C#N)c2nc3ccccc3nc21 (stereo not drawn)	/	/	/	.	/
COc1ccccc1-n1c(SCC(=O)N2CCc3ccccc32)nc2c(c1=O)SCC2	/	.	.	.	.
Cc1nn2c(-c3cccc(NC(=O)CSc4nc5ccccc5o4)c3)nnc2c2ccccc12	.	55	69[fluorescence artefact?]	.	.
O=C(CSc1ccc(Cl)cc1)Nc1ccc(N2CCN(C(=O)c3ccco3)CC2)cc1	.	.	64.3[fluorescence artefact?]	.	.
CCOc1ccccc1NC(=O)CSc1nnnn1-c1ccc(C(=O)OC)cc1	.	.	.	.	.
Cc1ccc(C=Nc2ccc(N(C)C)cc2)o1	.	89[fluorescence artefact?]	.	.	.
O=C(Cc1ccccc1)Nc1cccc(N2CCCC2)c1	.	.	58[fluorescence artefact?]	.	.
CCOc1cccc2cc(-c3nnc(NCc4ccco4)s3)c(=O)oc12	.	.	53.1	.	.
CN(C)C(=O)N1CCN(C(=O)N2CCOCC2)CC1	.	.	.	.	.
N#Cc1cc(Sc2ccccn2)c(Sc2ccccn2)cc1C#N	.	.	.	.	213
Cc1nc2scc(-c3cccs3)c2c(=O)n1CC(=O)O	/	/	/	.	/
COc1cccc(Nc2nc(-c3sc(NC(=O)c4ccco4)nc3C)cs2)c1	/	/	/	.	/
c1ccc2c(c1)OCC(c1nnc3sc(-c4ccc5c(c4)OCO5)nn13)O2 (stereo not drawn)	.	.	.	-8.6	.
O=C(COC(=O)C1=COCCO1)NCCCc1ccccc1	.	.	.	.	.
SMILES	MT1-MMP txn act	ERb SRC1 inh	ERa SRC1 inh	hDAT+cocaine	ERa SRC1 pot
COC(=O)C1=C(C(=O)OC)[C@@H]2Nc3ccccc3[C@@]23C[C@@H](C(=O)OC)N(C(=O)NC2CCCCC2)C3=N1	/	/	/	.	/
CCOC(=O)CC1C(=O)NCCN1C(=O)c1cccc(C(F)(F)F)c1 (stereo not drawn)	.	.	.	.	.
COc1ccc(S(=O)(=O)N2CCN(C3CCN(Cc4ccccc4)CC3)CC2)cc1	.	.	.	-1.8	.
C=CCNCCCCOc1ccc(OCC)cc1	.	.	.	.	.
CC1CCc2nn(CC(=O)NCCC3=CCCCC3)cc2C1 (stereo not drawn)	.	.	.	7.5	.
CC(C)NC(=O)c1c(CSc2ccccc2)noc1C(=O)NCc1ccccc1	/	/	/	2.8	/
O=C(Nc1ccc2nn(-c3ccccc3)nc2c1)c1ccc(Br)o1	.	.	56	.	207
CN=C(Nc1ccccc1)SC1CC(=O)N(c2ccc(C(=O)OC)cc2)C1=O (stereo not drawn)	/	/	/	.	/
Cc1nc(-c2ccccc2)sc1C1(C)CC(c2cccc(F)c2)=NO1 (stereo not drawn)	/	/	/	.	/
O=C(c1ccc([N+](=O)[O-])cc1)N(Cc1ccc(Cl)cc1)N1C(=O)CCCC1=O	.	.	.	-6.56	.
CC(C(N)=O)N1C(=O)c2cccc3cccc1c23 (stereo not drawn)	/	.	.	.	.
